Data as given in ChEMBL document CHEMBL4513216, “Probing the Open Global Health Chemical Diversity Library for Multistage-Active Starting Points for Next-Generation Antimalarials” (ACS Infect Dis, 2020).
The campaign covered roughly 69,000 compounds. About 8,600 (12%) showed an effect of 50% or more. For the sample, strong results were picked, then their nearest neighbours and some compounds at random.

Tested on: Plasmodium berghei
Experiment: Screen against P. berghei liver stage (PbLuc), transformed with Luciferase, at 10uM
Format: functional, HepG2
Conditions: tested at 10 uM

Structure (SMILES) | INHIBITION [%]
Cc1ccc(CNC(=O)CN2CCCCC2Cn2cncn2)s1 (stereo not given) | -1.14
CS(=O)(=O)Cc1ccc(Cl)c(NCc2noc(C3CC3)n2)c1 | 57.8
Cc1cnn(CC2CN(c3cnc4ccccc4n3)CCO2)c1 (stereo not given) | 16.2
COc1ccc2cc(C(=O)NCCNc3ccc(C)nn3)[nH]c2c1 | -17.7
COc1ccc(NC(=O)NCc2ccnc(N(C)C)c2)cn1 | -15.1
CC(Cn1cccn1)NC(=O)NCc1ccc(S(C)(=O)=O)cc1 (stereo not given) | 19.5
O=C(O)C1(Cc2ccccc2Cl)CCN(c2ncccc2F)CC1 | 43.5
CCc1cc(NC2CCN(CC(N)=O)CC2)nc(N2CCCCC2)n1 | 51.5
COc1ccc(S(=O)(=O)NCc2cccnc2N(C)C)cc1F | 58.2
Fc1ccc(OCCCN2CCCC(Cn3cncn3)C2)cc1 (stereo not given) | 5.9
CCOc1ccc(S(=O)(=O)N(C)Cc2cnn(CC)c2)cc1 | 55.7
CC(=O)N1CCC2(CC1)c1ncc(-c3ccccc3)n1CCN2C | 43
COc1ccc(C(=O)N2CCC(Oc3ccccc3)(C(=O)O)CC2)o1 | 50.1
Cc1nn(C)c(C)c1C1CCCN1Cc1nc(C)c2ccccc2n1 (stereo not given) | 12.7
COc1ccc(S(=O)(=O)C(F)(F)F)cc1NC(=O)CSC | 63.7
Fc1ccc2[nH]c([C@H]3CCN(C4CCOCC4)C3)nc2c1 | 31.2
Cc1nnc(CN2CCN(CCOc3ccccc3C#N)CC2)n1C | 21.2
Cc1nc(C)n(CCNC2CCN(c3ncnc4c(C)csc34)CC2)n1 | -12.4
CCCC1(CO)CCCN(Cc2nccs2)C1 (stereo not given) | 81.6
CC(C)(C)c1nc(NS(=O)(=O)c2cccc(F)c2)no1 | 82.2
Cc1n[nH]c2c1C(c1ccc3c(c1)OCO3)SCC(=O)N2 (stereo not given) | 9.32
Cc1cc(C)nc(CN(C)C(=O)C(c2cccnc2)N2CCCC2)c1 (stereo not given) | 61.9
COc1ccc(-c2noc(C3=NN(C)C(=O)CC3)n2)cc1OC | -17.8

Structure (SMILES) | INHIBITION [%]
COc1nc2c(cc1C(=O)N1CC[C@H](CO)[C@@H](O)C1)CCC2 | 61
c1cc(N2CCC3(COCc4cnc(NCC5CC5)nc43)C2)ncn1 (stereo not given) | 31.7
Cc1csc2c(C3CCN(C(=O)Cn4cncn4)CC3)nc(C)n12 | 32.3
Cc1occc1-c1nc(NC2CCCC2)ncc1-c1ccccn1 | 62.9
Cc1nn(C)cc1S(=O)(=O)N(C)[C@@H]1CCC[C@@H](n2ccnc2)[C@@H]1O | 23
Cc1ccc(-c2cccc(-c3ccn(CCN4CCCC4)n3)c2)nn1 | 46.8
Cc1cc(NC(=O)N2CCN(C)CC2C)n(C)n1 (stereo not given) | 40.5
CCC(CNC(=O)c1c(C)nn(C)c1OC)Oc1ccccc1 (stereo not given) | 73.5
CC(C)c1ncncc1C(=O)NCCN1CCCCCC1 | 35.4
CC(C)c1nc(CN(C)C2CCN(CCc3ccncc3)C2)no1 (stereo not given) | -16
CC(C)(C)c1cc(NC(=O)C2COCCO2)n(-c2ccccn2)n1 (stereo not given) | 30.7
O=C(Nc1cccc(CNCc2cccs2)c1)C1CC1 | 20.5
Cc1cnn(C2CN(CC(O)COCc3ccc4c(c3)OCO4)C2)c1 (stereo not given) | 32.3
COC(C(=O)N1CCN(Cc2noc(C)n2)CC1)c1ccccc1 (stereo not given) | 53.8
CC(C)N1CCc2c(C(=O)N3CCOCC3)nn(C)c2C1 | 42.1
Cc1ccccc1C(C)N(C)Cc1nc2c(cnn2C)c(=O)[nH]1 (stereo not given) | 26.45
O=C(COCc1ccccc1)N1CCCn2cncc2C1 | 14.5
CCN(CC)C(=O)Cc1csc(C(C)C)n1 | -4.4
COCCN1CCO[C@@H]2CN(C(=O)NCc3ccccc3)CC[C@@H]2C1 | 7.24
CCc1n[nH]c(C2CN(C(=O)c3cscn3)CCO2)n1 (stereo not given) | -23.9
CCc1cnc(CCNS(C)(=O)=O)s1 | 48.3
COc1ccc(CNc2nncs2)cc1F | 8.05
CC(=O)N1CCCC(c2ccccn2)C1 (stereo not given) | 15.9

Structure (SMILES) | INHIBITION [%]
CC(C)N1[C@H](Cn2cccn2)C[C@@H]2CN(C3CCOCC3)CC[C@@H]21 | 33
Cc1nn(C)cc1CN1CCc2c(nc(-c3ccccn3)[nH]c2=O)C1 | 38.8
COC(=O)CCN1CCC(C(=O)c2cc(F)ccc2F)CC1 | 46.9
CCC(CO)N(Cc1ccccn1)Cc1ccc(-c2ccn[nH]2)s1 (stereo not given) | 47.2
CC(C)c1ncc(-c2cc(C3CCC3)nc(N)c2C#N)cn1 | 62.6
COc1ccc(CN2CCC=C(C(C)NC(C)=O)C2)cc1 (stereo not given) | 83.2
Cc1cnn(CC2CCCCN2Cc2nccn2CC(F)(F)F)c1 (stereo not given) | -61.4
CC(Cn1ccnc1)NC(=O)Nc1ccccn1 (stereo not given) | 29.95
CCOCC1CN(c2ccncn2)Cc2cnn(CC3CC3)c21 (stereo not given) | -8.19
Cc1nn(C)c2c(NCCCn3cccn3)nc(C3CC3)nc12 | 42.4
COCCOc1ccccc1CNCc1c(C)nn(C)c1N(C)C | -2.44
Cc1nc(C)n(CCC(=O)N2CCc3ncc(Cl)cc3C2)n1 | 24.4
CCS(=O)(=O)N1CCc2c(COCCN(C)C)cncc2C1 | 24
O=C1CC2(CCN(CCCF)CC2)CN1Cc1cc(F)cc(F)c1 | 75.7
O=C(C1CCCO1)N1C[C@@H]2CCN(c3cnccn3)C[C@@H]2C1 (stereo not given in full) | 28.4
C=C(C)CN1CCN(Cc2cnc(OC)nc2)CC1 | 25.6
CCCS(=O)(=O)N1C[C@@H]2C[C@H](C(=O)N3CCOCC3)[C@H](C1)O2 | -19.6
CN(Cc1ccc(Cl)c(F)c1)C(=O)c1ccncc1F | 36.2
NS(=O)(=O)N1CCc2ccc(NC(=O)Cc3ccccc3F)cc21 | 54.4
CCS(=O)(=O)CCN(C)Cc1cc(C)ccc1OC | 21.1
CC(Cn1cccn1)NC(=O)NCc1ccoc1 (stereo not given) | 15.6
O=C(NCc1ccc2c(c1)OCO2)c1ccc(N2CCCCC2)nn1 | 33.4
Cc1noc(C)c1CN1CCc2ncnc(-c3cnn(C)c3)c2CC1 | 43

Structure (SMILES) | INHIBITION [%]
Cc1nccn1-c1nccnc1C1CCCN(C2CCCC2)C1 (stereo not given) | 59.45
CN(Cc1ccc2c(c1)OCO2)Cc1nc2c(cnn2C)c(=O)[nH]1 | 13.9
N#CCCN(C(=O)CN1CCCC1C1CCCCC1)c1ccccc1 (stereo not given) | 5.14
Cc1ccc(N2C[C@@H]3CCCO[C@@H]3[C@H](N3CCCC3)C2)nn1 | 20.1
COc1ncccc1C(=O)N1CCc2c(ncnc2N2CCOCC2)C1 | -102
COCc1nc(N2CCC(CCO)CC2)c2cnn(C)c2n1 | 14.3
C=C1C(C)(C)[C@@H]2CC[C@]1(C(=O)N1CCC(n3cc(CO)nn3)CC1)C2 | 54.5
c1cncc(CN2CCCC3(COCCN(c4cnccn4)C3)C2)c1 (stereo not given) | 12.7
CC(=O)N1CCC2(CC1)C(=O)N(CC1CC1)c1ccccc12 | 1.56
Cc1ccccc1-c1noc(-c2ccc(NCC3COCCO3)nc2)n1 (stereo not given) | 32.3
Cc1ccc(-n2cc(CN3CCN(C)[C@@H]4CS(=O)(=O)C[C@@H]43)cn2)cc1 | 29.1
CC(C)n1cc(CN2CCCN(C(=O)C3(C)CCOCC3)CC2)cn1 | 54.5
O=C(N[C@@H]1CN(c2ncccn2)C[C@@H]2CCCO[C@@H]21)c1cccnc1 | 4.61
Cc1cc(C2CCCN2C(=O)NCc2c(C)cc(C)[nH]c2=O)on1 (stereo not given) | 36.1
Cn1cc(CNCC2(N3CCCCC3)Cc3ccccc3C2)cn1 | 78.1
C[C@@H]1CN(c2nc3c(cc2C(N)=O)CCC3)C[C@]1(C)O | -13.8
Cc1nc(C)n(C2CCCN(C(=O)c3ccc(OC(C)C)nc3)C2)n1 (stereo not given) | 5.907
CCc1ccc(CN2CCC(c3ccccc3C(=O)O)C2)nc1 (stereo not given) | -8.66
Cc1cnc(N2Cc3nccn3CC(Cn3ncccc3=O)C2)nc1 (stereo not given) | 38.2
Cn1cc(CN(CC2(O)CCNC2)C2CCCCC2)cn1 (stereo not given) | 38.5
O=C(c1ccco1)N1C[C@@H]2CCN(c3cccnc3)C[C@@H]2C1 | 90.5
Cc1cnn(CCNCc2csc(-c3ccc(C(N)=O)cc3)n2)c1 | 43.6
COc1ccc(C(=O)N2C[C@@H](O)[C@H](NCCc3ncccc3C)C2)cc1 | -15.3

Structure (SMILES) | INHIBITION [%]
CN(C)Cc1ccnc(C2CN(Cc3nccs3)CCO2)n1 (stereo not given) | 35.2
O=S1(=O)CCC(CNc2cc(-c3ccccc3)nc3ccnn23)C1 (stereo not given) | 93.6
Cc1cc(C2CCCN2C(=O)c2cc3c(s2)CCC3)no1 (stereo not given) | 15.3
Cn1ccc(CN2CCC(CO)CC2)cc1=O | -10.8
Cc1nccn1C1CCCN(C(=O)C2=NN(C)C(=O)CC2)C1 (stereo not given) | 51.6
CC(C)c1nc2c(n1C)CCN(Cc1nc(-c3ccsc3)no1)C2 | 47.6
Cc1cc(C)nc(C2CCN(C(=O)c3cnco3)C2)n1 (stereo not given) | -8.12
Cc1nc2cc(F)ccc2cc1C(=O)N1CCN(CC(C)O)CC1 (stereo not given) | -11.5
CN(Cc1ncnn1C)C(=O)Nc1ccc(OC(F)F)cc1 | 21.2
CCN(CC)C(=O)CSc1sc2c(O)cc(=O)[nH]c2c1C(N)=O | 4.07
COc1cc(-c2n[nH]c(CC#N)n2)cc(OC)c1OC | 12.7
CCc1cccc(OCC(=O)NC(C)c2nnc3n2CCC3)c1 (stereo not given) | -27.8
CC(CC#N)NC(=O)c1cc(Br)c2c(c1)OCCO2 (stereo not given) | 12.7
O=C1CCCN1Cc1ncn2c1CN(C(=O)Cc1cccs1)CCC2 | 32.2
CN(C)c1ccc(C2CCN(c3cnccn3)CC2)nc1 | 1.93
COc1cccc(OCC2CCCN(C(C)=O)C2)c1 (stereo not given) | -20.9
O=C1CCC2(CCC(NCc3cccnc3)CC2)N1Cc1ccccc1 (stereo not given) | 48.2
COc1ccc(F)c(CN2CCCC(c3cc(O)nc(C)n3)C2)c1 (stereo not given) | 25.8
O=C(Cc1cccnc1)NC1CCCN(CCCc2ccccc2)C1 (stereo not given) | 8.99
CCc1nc(C)cc(N2CCCC(C(=O)c3ccc(OC)cc3C)C2)n1 (stereo not given) | 83.9
COc1cccc2c1OCC(C(=O)N1Cc3ccccc3C1)C2 (stereo not given) | 44.8
Cn1ccnc1CN1CCN(c2ccc(C#N)cc2F)CC1 | 53.3
CCC(=O)NCCc1cc2nc(-c3ccncc3)ccn2n1 | 21.4
